Test results: PMC7862700, “An all-to-all approach to the identification of sequence-specific readers for epigenetic DNA modifications on cytosine”

Assays:
Assay in all cases: DAPPL (digital affinity profiling via proximity ligation, sequencing); 10 mM Tris-HCl pH 7.5, 50 mM NaCl, 1 mM DTT, 4% glycerol, room temperature, 30 min; GST-TFs on glutathione beads, 16-mer random dsDNA library, 0.1% formaldehyde crosslink after washing; high values mean tight binding
Conditions in all cases: protein: recombinant; tags: N-terminal GST; dsDNA, one strand shown
FLI1 = molecular target: T1, FLI1 (Homo sapiens, UniProt Q01543 1-452)
T1 sequence: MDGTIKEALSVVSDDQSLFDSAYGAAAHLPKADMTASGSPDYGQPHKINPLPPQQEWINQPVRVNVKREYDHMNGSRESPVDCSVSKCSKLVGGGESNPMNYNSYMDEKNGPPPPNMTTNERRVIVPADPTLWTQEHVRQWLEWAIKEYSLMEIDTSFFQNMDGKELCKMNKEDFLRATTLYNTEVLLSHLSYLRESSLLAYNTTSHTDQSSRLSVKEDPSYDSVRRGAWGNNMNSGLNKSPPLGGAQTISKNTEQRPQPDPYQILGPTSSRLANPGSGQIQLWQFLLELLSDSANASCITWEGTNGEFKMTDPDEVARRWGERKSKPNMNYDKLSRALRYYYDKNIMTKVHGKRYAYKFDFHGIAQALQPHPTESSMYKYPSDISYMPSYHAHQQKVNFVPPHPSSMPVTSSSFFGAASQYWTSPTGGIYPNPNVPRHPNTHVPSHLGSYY
Procedure, shortened: (§1)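 Binding signal is given per hexamer as its read frequency for a factor divided by its frequency in the tag-only sample. GST-fused human transcription factors were expressed in yeast, captured on glutathione beads, barcoded with DNA and pooled with that sample, then incubated with 200 nmole of a 16-mer random double-stranded DNA library in Tris/NaCl/DTT/glycerol buffer for 30 min at room temperature. The pools were then washed, crosslinked, proximity-ligated, amplified by PCR and sequenced on an Illumina NextSeq500.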

GABPA = molecular target: T2, GABPA (Homo sapiens, UniProt Q06546 1-454)
T2 sequence: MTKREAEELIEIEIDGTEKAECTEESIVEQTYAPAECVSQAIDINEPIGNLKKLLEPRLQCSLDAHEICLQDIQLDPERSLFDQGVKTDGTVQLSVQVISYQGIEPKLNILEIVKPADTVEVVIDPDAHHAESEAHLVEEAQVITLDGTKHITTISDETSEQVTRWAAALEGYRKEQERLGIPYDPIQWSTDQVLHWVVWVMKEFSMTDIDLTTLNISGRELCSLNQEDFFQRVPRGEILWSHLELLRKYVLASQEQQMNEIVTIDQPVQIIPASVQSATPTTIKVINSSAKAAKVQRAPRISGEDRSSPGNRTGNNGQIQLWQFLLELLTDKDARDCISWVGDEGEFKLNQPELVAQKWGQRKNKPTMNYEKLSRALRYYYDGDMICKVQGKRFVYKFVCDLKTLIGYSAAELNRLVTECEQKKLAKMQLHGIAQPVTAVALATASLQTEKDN
Procedure, shortened: as §1

ELF1 = ELF1 (Homo sapiens, UniProt P32519 1-619)
Sequence of ELF1 (P32519 whole entry): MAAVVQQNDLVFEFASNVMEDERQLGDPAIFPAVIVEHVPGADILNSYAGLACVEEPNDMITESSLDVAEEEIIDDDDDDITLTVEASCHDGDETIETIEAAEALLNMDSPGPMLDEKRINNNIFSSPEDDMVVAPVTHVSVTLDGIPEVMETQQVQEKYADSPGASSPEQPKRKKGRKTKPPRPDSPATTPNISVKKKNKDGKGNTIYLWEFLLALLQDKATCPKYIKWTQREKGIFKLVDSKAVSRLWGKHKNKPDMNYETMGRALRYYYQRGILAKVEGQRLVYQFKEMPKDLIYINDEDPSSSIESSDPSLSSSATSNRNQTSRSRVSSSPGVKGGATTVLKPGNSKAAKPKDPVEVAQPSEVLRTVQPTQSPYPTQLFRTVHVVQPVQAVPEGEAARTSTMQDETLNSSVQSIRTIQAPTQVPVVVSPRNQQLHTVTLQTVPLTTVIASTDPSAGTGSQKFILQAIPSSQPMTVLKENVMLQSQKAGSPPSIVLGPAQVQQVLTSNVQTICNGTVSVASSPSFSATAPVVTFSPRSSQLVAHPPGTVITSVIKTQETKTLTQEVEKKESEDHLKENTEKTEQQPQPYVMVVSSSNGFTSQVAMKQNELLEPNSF
Procedure, shortened: as §1

EHF = molecular target: T3, EHF (Homo sapiens, UniProt Q9NZC4 1-300)
T3 sequence: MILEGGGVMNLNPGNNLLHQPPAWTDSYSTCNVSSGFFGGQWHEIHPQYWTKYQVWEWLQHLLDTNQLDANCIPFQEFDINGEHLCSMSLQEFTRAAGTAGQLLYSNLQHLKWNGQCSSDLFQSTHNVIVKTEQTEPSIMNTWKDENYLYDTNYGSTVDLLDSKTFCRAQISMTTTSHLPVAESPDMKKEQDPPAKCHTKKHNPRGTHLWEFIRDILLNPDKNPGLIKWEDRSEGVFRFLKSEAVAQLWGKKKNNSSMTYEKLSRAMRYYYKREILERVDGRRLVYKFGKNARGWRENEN
Procedure, shortened: as §1

SPIB = SPIB (Homo sapiens, UniProt Q01892 1-262)
Sequence of SPIB (Q01892 whole entry): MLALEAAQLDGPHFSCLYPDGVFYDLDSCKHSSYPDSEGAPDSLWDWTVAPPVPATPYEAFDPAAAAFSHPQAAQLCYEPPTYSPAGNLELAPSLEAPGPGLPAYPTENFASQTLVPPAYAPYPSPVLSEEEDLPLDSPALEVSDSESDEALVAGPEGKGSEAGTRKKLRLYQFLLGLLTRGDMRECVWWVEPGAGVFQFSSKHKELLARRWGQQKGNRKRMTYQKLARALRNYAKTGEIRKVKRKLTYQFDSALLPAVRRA
Procedure, shortened: as §1

ELK3 = molecular target: T4, ELK3 (Homo sapiens, UniProt P41970 1-407)
T4 sequence: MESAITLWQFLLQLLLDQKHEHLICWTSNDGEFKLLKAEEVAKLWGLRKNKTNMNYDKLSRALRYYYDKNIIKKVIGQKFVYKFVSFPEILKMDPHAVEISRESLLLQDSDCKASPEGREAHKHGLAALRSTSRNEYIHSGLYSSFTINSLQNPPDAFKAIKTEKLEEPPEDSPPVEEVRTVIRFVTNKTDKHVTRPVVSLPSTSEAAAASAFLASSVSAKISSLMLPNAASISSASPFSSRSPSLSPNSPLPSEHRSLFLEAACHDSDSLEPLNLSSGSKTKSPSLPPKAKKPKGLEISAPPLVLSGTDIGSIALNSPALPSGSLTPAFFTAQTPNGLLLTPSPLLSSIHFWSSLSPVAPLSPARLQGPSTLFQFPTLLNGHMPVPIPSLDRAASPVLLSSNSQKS
Procedure, shortened: as §1

ETV5 = ETV5 (Homo sapiens, UniProt P41161 1-510)
Sequence of ETV5 (P41161 whole entry): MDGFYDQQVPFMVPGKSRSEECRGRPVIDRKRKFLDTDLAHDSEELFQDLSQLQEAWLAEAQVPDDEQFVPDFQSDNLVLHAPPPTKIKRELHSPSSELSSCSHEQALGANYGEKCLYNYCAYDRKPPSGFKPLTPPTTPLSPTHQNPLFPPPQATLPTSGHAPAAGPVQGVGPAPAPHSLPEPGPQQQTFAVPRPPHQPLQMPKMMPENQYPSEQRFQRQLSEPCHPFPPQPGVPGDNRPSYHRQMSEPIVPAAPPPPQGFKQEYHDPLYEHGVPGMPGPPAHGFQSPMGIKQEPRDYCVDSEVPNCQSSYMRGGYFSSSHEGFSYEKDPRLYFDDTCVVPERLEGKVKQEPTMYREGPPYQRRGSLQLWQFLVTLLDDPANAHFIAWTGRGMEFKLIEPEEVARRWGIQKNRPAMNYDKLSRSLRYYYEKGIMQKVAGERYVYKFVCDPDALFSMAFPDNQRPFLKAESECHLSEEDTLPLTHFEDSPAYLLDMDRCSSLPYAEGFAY
Procedure, shortened: as §1

SPIC = molecular target: T5, SPIC (Homo sapiens, UniProt Q8N5J4 1-248)
T5 sequence: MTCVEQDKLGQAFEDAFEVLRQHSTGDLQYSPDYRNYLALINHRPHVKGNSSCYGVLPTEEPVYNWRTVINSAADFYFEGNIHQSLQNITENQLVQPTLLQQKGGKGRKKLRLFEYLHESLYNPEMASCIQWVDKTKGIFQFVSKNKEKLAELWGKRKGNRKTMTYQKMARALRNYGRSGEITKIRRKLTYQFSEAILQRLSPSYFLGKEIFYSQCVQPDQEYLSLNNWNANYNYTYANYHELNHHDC
Procedure, shortened: as §1

ELF4 = ELF4 (Homo sapiens, UniProt Q99607 1-663)
Sequence of ELF4 (Q99607 whole entry): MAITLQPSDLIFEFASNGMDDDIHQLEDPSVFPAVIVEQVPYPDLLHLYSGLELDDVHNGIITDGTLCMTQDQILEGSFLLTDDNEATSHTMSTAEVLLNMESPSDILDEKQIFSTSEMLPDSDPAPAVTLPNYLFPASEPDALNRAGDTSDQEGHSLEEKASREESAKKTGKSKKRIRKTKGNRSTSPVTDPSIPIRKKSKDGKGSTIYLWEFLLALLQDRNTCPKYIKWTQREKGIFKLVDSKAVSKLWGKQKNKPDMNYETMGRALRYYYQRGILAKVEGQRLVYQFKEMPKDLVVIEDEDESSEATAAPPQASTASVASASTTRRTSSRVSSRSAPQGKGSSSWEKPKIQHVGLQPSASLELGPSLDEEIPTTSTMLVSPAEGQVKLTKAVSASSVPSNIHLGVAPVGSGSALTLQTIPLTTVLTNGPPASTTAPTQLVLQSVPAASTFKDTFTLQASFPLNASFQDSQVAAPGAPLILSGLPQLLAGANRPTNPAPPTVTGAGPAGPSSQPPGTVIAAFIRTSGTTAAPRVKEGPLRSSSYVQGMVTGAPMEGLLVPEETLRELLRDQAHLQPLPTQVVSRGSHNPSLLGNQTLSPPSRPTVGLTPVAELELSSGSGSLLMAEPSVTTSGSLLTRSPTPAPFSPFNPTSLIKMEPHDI
Procedure, shortened: as §1

ETV1 = ETV1 (Homo sapiens, UniProt P50549 1-477)
Sequence of ETV1 (P50549 whole entry): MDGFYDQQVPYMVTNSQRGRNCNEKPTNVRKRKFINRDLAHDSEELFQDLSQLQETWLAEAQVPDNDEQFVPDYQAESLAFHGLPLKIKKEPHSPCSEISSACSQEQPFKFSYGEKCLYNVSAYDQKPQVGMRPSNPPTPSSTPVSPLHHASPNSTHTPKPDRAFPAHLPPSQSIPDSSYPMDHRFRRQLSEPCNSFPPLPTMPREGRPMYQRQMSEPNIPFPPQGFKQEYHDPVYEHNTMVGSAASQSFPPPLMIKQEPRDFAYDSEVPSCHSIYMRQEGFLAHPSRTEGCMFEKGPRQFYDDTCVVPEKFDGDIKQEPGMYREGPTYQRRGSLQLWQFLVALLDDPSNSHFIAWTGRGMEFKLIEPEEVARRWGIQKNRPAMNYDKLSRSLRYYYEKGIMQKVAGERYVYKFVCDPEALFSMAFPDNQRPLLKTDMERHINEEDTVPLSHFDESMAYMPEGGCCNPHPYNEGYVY
Procedure, shortened: as §1

ETV3L = molecular target: T6, ETV3L (Homo sapiens, UniProt Q6ZN32 1-361)
T6 sequence: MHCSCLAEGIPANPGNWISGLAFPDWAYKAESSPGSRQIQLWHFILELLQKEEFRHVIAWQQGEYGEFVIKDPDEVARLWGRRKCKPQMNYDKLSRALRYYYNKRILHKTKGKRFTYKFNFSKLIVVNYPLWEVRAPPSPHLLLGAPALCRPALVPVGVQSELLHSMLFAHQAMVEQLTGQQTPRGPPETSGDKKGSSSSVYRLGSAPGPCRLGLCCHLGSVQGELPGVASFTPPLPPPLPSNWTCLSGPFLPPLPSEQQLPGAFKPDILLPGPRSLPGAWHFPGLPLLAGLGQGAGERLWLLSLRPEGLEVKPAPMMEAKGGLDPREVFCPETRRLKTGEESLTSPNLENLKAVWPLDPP
Procedure, shortened: as §1

ETV3 = molecular target: T7, ETV3 (Homo sapiens, UniProt P41162-2 1-143)
T7 sequence: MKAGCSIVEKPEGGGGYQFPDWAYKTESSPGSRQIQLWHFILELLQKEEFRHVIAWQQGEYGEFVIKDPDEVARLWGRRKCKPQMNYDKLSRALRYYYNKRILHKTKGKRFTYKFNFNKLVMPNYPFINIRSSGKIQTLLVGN
Procedure, shortened: as §1

ELK1 = molecular target: T8, ELK1 (Homo sapiens, UniProt P19419 1-428)
T8 sequence: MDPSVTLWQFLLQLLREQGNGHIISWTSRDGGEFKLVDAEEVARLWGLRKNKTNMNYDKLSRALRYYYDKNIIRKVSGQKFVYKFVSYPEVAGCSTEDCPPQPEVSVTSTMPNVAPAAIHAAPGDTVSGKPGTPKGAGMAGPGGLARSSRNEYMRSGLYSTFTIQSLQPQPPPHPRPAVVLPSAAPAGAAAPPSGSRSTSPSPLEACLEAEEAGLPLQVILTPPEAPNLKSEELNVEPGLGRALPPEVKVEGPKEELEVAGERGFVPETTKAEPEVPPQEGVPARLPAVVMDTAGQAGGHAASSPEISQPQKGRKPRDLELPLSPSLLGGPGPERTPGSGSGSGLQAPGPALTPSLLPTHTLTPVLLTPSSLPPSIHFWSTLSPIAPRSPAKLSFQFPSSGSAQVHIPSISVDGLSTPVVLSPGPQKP
Procedure, shortened: as §1

ERG = molecular target: T9, ERG (Homo sapiens, UniProt P11308 1-479)
T9 sequence: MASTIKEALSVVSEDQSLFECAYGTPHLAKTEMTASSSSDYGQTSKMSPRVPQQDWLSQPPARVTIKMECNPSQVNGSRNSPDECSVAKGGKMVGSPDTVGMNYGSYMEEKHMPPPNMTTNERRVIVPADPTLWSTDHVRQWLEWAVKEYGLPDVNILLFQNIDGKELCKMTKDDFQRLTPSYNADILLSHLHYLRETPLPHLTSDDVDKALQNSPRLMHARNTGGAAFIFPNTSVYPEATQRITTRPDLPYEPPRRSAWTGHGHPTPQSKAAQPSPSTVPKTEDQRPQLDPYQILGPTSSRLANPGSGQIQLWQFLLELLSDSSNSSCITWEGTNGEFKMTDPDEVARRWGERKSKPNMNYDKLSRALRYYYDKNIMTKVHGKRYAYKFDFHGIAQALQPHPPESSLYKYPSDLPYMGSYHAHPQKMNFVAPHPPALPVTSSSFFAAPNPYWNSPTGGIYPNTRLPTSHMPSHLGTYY
Procedure, shortened: as §1

SPI1 = SPI1 (Homo sapiens, UniProt P17947 1-270)
Procedure, shortened: as §1

ETS2 = molecular target: T10, ETS2 (Homo sapiens, UniProt P15036 1-469)
T10 sequence: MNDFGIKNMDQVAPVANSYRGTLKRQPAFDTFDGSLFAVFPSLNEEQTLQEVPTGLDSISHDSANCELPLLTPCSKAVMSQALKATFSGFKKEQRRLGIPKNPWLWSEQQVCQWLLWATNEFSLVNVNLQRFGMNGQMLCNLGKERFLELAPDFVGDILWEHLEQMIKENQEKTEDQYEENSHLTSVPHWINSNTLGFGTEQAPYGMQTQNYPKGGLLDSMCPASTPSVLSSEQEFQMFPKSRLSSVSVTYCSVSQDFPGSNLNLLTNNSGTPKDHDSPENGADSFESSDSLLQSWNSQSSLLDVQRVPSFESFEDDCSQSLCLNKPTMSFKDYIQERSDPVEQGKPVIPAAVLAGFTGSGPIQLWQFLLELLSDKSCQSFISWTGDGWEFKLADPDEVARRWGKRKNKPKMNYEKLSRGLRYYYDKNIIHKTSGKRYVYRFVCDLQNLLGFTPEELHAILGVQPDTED
Procedure, shortened: as §1

ELF5 = molecular target: T11, ELF5 (Homo sapiens, UniProt Q9UKW6-2 1-255)
T11 sequence: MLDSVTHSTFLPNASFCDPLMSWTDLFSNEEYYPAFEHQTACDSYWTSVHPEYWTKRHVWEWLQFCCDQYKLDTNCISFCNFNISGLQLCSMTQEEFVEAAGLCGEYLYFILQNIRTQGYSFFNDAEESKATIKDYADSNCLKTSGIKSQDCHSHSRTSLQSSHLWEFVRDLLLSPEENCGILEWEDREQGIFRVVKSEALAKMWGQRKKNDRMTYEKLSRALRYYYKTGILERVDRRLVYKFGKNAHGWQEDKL
Procedure, shortened: as §1

ETV6 = ETV6 (Homo sapiens, UniProt P41212 1-452)
Sequence of ETV6 (P41212 whole entry): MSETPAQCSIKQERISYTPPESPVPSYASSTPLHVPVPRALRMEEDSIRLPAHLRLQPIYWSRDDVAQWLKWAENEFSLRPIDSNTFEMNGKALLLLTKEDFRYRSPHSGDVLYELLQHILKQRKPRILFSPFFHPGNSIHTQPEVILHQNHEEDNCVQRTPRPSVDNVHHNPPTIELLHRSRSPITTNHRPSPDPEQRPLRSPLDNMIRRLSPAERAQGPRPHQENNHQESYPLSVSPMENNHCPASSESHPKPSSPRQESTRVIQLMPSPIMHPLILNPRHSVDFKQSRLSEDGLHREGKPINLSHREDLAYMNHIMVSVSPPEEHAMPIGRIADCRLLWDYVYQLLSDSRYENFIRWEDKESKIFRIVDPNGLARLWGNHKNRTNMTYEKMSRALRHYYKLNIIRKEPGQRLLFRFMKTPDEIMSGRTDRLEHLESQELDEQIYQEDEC
Procedure, shortened: as §1

Sequence | binding signal (FLI1) | binding signal (GABPA) | binding signal (ELF1) | binding signal (EHF) | binding signal (SPIB) | binding signal (ELK3) | binding signal (ETV5) | binding signal (SPIC) | binding signal (ELF4) | binding signal (ETV1) | binding signal (ETV3L) | binding signal (ETV3) | binding signal (ELK1) | binding signal (ERG) | binding signal (SPI1) | binding signal (ETS2) | binding signal (ELF5) | binding signal (ETV6)
GGACTC | 1.08 fold enrichment (6-mer frequency, TF over GST control) | 1.07 fold enrichment (6-mer frequency, TF over GST control) | 1.09 fold enrichment (6-mer frequency, TF over GST control) | 1.12 fold enrichment (6-mer frequency, TF over GST control) | 1.05 fold enrichment (6-mer frequency, TF over GST control) | 1.04 fold enrichment (6-mer frequency, TF over GST control) | 1.08 fold enrichment (6-mer frequency, TF over GST control) | 1.01 fold enrichment (6-mer frequency, TF over GST control) | 1.13 fold enrichment (6-mer frequency, TF over GST control) | 1.07 fold enrichment (6-mer frequency, TF over GST control) | 1.03 fold enrichment (6-mer frequency, TF over GST control) | 1.08 fold enrichment (6-mer frequency, TF over GST control) |  |  |  |  |  | 
AGTGTC | 1.01 fold enrichment (6-mer frequency, TF over GST control) | 1.07 fold enrichment (6-mer frequency, TF over GST control) | 1.06 fold enrichment (6-mer frequency, TF over GST control) | 1.14 fold enrichment (6-mer frequency, TF over GST control) | 1.01 fold enrichment (6-mer frequency, TF over GST control) | 1.01 fold enrichment (6-mer frequency, TF over GST control) | 1.06 fold enrichment (6-mer frequency, TF over GST control) | 1.11 fold enrichment (6-mer frequency, TF over GST control) | 1.07 fold enrichment (6-mer frequency, TF over GST control) | 1.02 fold enrichment (6-mer frequency, TF over GST control) |  | 1.07 fold enrichment (6-mer frequency, TF over GST control) | 1.07 fold enrichment (6-mer frequency, TF over GST control) | 1.08 fold enrichment (6-mer frequency, TF over GST control) | 1.16 fold enrichment (6-mer frequency, TF over GST control) | 1.09 fold enrichment (6-mer frequency, TF over GST control) | 1.15 fold enrichment (6-mer frequency, TF over GST control) | 1.01 fold enrichment (6-mer frequency, TF over GST control)
